# An excerpt weighted towards active compounds, which were near 19% of everything screened.
# AMA1 RON2 block = AMA1-RON2 (P. falciparum) interaction inhibition; AlphaScreen AMA1-biotinylated RON2 peptide binding; Potency, µM (top dose mostly 58.2 µM), inactives show top-dose activity change, negative = inhibition, usual class: inhibitors; actives 0.2% (n = 360,000); AID 720542;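 also: potency is read from the fitted curve at half-maximal effect; 0% = vehicle wells and -100% = peptide control; nearly all actives have a fitted effect of over 45% in size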
#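 AMA1 (3D7) with his tag at 25 nM final met compounds first, then biotinylated RON2 peptide at 25 nM; detection used donor plus acceptor beads, 10 µg/mL apiece, read by AlphaScreen after 30 min at room temperature.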
# SARS PLpro yeast = SARS-CoV PLP inhibition in yeast | S. cerevisiae expressing SARS-CoV PLpro, growth rescue | Potency, µM (titrated, usually from 32.9 µM), without a hit: at the highest dose activity, positive = growth rescue, actives largely listed as activators | AID 485353 | actives 0.19% (n = 330,000); calls by dose curve; also: potency is read from the fitted curve at half-maximal effect; 0% is about no effect; nearly all actives have a fitted effect of over 55% in size
# Shiga inhibitor = Shiga toxin inhibition; Vero cells, Shiga toxin protein synthesis inhibition reporter; inhibition, % at 38.7 µM; actives 9.2% (n = 290,000); AID 2315; in the data active = inhibition mostly above about 28%, no sharp cut-off; inactive = mostly below about 43%; also: 0% is about no effect
# Pf growth 96h = inhibits malaria parasite growth, 96 h. AID 504834. actives 6.9% (n = 320,000). Potency, µM (titrated, usually from 28.7 µM), without a hit: at the highest dose activity change, negative = inhibition, actives largely listed as inhibitors. P. falciparum luciferase reporter growth, 96 h; also: potency is read from the fitted curve at half-maximal effect; % is scaled to controls: 0 for no effect and ±100 for the full control effect
#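 Delayed-death screen, second-generation endpoint: infected erythrocytes, 2% hematocrit, 0.05% parasitemia final; 96 hours at 37 C, 5% CO2; luciferase detection reagent; luminescence decrease equals reduced growth.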
# CHX counter = counter-screen hit for Shiga toxin inhibitors, cycloheximide; cell reporter, cycloheximide protein synthesis inhibition counterscreen; actives 12% (n = 300,000); max response, %; in the data active = max response mostly above about 13%, no sharp cut-off; inactive = mostly below about 14%; also: read at 38.3 µM for the half of the compounds with a filed dose; 0% is about no effect
# Pf growth 48h = inhibits P. falciparum growth in the first generation, 48 h. AID 504832. P. falciparum luciferase growth in erythrocytes, 48 h. actives 5.9% (n = 310,000). Potency, µM (titrated, usually from 28.7 µM), for the others: at the highest dose activity change, negative = inhibition, usual class: inhibitors; also: potency is read from the fitted curve at half-maximal effect; % is scaled to controls: 0 for no effect and ±100 for the full control effect
#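 Parasite viability was followed by luminescence of a genomically integrated firefly luciferase. Cultures held 0.1% parasitemia at 2% hematocrit (final), incubated under 5% CO2 at 37 C.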
# * marks the source's active call; other numbers are inactive results; ? = inconclusive; / = no result given; + = active, no number; [ ] = remark or other dose. Unless noted, calls follow the shape of the dose curve; as a rule, active = well fitted curve in the direction sought with a large enough effect; inconclusive = small, poorly fitted or top-dose-only effect, or another doubt; inactive = no such curve, though single readings can be large; an effect the other way counts as inactive or inconclusive.
SMILES,AMA1 RON2 block,SARS PLpro yeast,Shiga inhibitor,Pf growth 96h,CHX counter,Pf growth 48h
C=CCOc1c(Br)cc(CNc2nccs2)cc1OC,-16%,12%,17,0.37µM*,5,?
Oc1ccc(Cc2ccccc2)c2cccnc12,18%,/,/,/,/,/
COC(=O)c1ccc(-c2ccc(F)cc2)nc1C,-13%,-1%,73*,98%,112*,218%
COc1ccc(CN=C2NN=C(c3cccc(OC)c3)CS2)cc1,35%,-1%,82*,-19%,42*,135%
Cc1ccc(-c2csc(NC(=S)NC(=O)c3ccco3)n2)cc1,1%,6%,-3,?,-3,60%
NCCCC[C@H]1CN=C(N)N1CCc1cccc2ccccc12,8%,/,/,/,/,/
C[C@H]1C=C(C(=O)N2CCN(Cc3ccc4c(c3)OCO4)CC2)O[C@@H](OCc2ccc(CO)cc2)C1,21%,0%,-9,?,2,?
COc1ccc(OCCCC(=O)Nc2cccc([N+](=O)[O-])c2C)cc1,-3%,-3%,-15,13%,1,-7%
COc1ccc(CN2CCCC(C(=O)c3cccc(OC(C)C)c3)C2)cc1Cn1cccn1 (stereo not drawn),-3%,1%,-12,-30%,9,9.3µM*
COCCCNC(=O)c1ccc2c(c1)OCO2,15%,6%,+,/,23*,68%
CC(NC(=O)c1ccco1)C(=O)N1CCN(C(c2ccccc2)c2ccccc2)CC1 (stereo not drawn),-3%,-7%,-5,31%,2,13µM*
CCCCOc1ncnc2c1[nH]c1ccc(C)cc12,-1%,-1%,106*,337%,43*,203%
O=c1c2ccccc2nc(CSc2nnnn2-c2ccccc2)n1-c1ccccc1Cl,3%,24%,-2,12µM*,-5,?
O=C1c2ccccc2NC(c2ccc3c(c2)OCCO3)N1c1ccc2c(c1)OCCO2 (stereo not drawn),-11%,?,81*,133%,44*,46%
Fc1cc2nc(-c3ccncc3)[nH]c2cc1F,10%,2%,71,1.9µM*,24*,?
COC(=O)c1ccccc1NS(=O)(=O)c1ccc(Cl)nc1,-5%,8%,-11,-5%,-1,28%
CCOC(=O)CSc1cc(=O)n(CC)c2ccccc12,5%,1%,-8,10µM*,-3,9%
CC(=O)OCC(=O)C12OC(C)(C)OC1CC1C3CC=C4CC(O)CCC4(C)C3CCC12C (stereo not drawn),-4%,/,/,/,/,/
COC(=O)CCCn1cc(CN(C)C2CN(Cc3cn(CCCC(=O)OC)nn3)S(=O)(=O)C2)nn1 (stereo not drawn),7%,/,/,/,/,/
N=c1c(C(=O)NC2CCCC2)cc2c(=O)n3ccccc3nc2n1Cc1ccccc1,0%,15%,-16,?,-1,?
O=C(CCNC(=O)c1ccccc1)NNC(=O)c1ccccc1Br,14%,-10%,/,/,/,/
Cn1c(=O)c2c(nc(NCc3cccnc3)n2Cc2ccccc2Cl)n(C)c1=O,2%,1%,3,?,1,?
CCOC(=O)N1CCN(C(=O)C2CCC(=O)N(Cc3cccc(C(F)(F)F)c3)C2)CC1 (stereo not drawn),-2%,0%,-7,?,-2,?
O=C(/C=C/c1cccc(Cl)c1)Nc1ccncc1,6%,-10%,53*,14%,38*,-8%
CCOC(=O)N1CCN(C(=O)C2CCCN(Cc3nc(-c4ccc(Cl)cc4)oc3C)C2)CC1 (stereo not drawn),11%,-2%,-1,10µM*,-4,/
CCN(CC)CCNCc1cc(Cl)ccc1OCc1ccccc1F,-7%,-1%,3,0%,-1,5.9µM*
COc1cccc(C(=O)/C=C/Nc2cccc(O)c2)c1,-9%,-11%,-10,240%,-1,/
Cc1oc(-c2ccccc2F)nc1CS(=O)(=O)CC(=O)NCCCN1CCN(C)CC1,-6%,5%,11,10µM*,-5,-3%

# Screens from PubChem BioAssay.
